The list is not random: actives were taken first. Their share in the collection is about 2.8%.
POLH inh – blocks human DNA polymerase eta activity; recombinant Pol eta, fluorescent DNA replication assay; 390,000 compounds, 1.2% hits; Q9Y253; Potency, µM (series often up to 114 µM), inactives show top-dose activity change, negative = inhibition, actives largely listed as inhibitors; further: potency means the concentration at half of the fitted maximal effect; on the % scale 0 is the no-effect control and ±100 the full control effect
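Pol eta (10 nM) was preincubated with compounds for 15 min at room temperature, after which fluorescent replication substrate (50 nM final) was added to start the reaction. Fluorescence was read kinetically at 0 and 10 min.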
PI5P4K alpha inh – PI5P4K alpha (human) kinase inhibition. P48426. PI5P4Kalpha enzyme, ADP-Glo luminescence, 60 min; active compounds read low. max response, %. 330,000 compounds, 1.2% hits; active means max response of -50% or lower; inconclusive means between -30% and -50%; inactive means -30% or higher; further: value at the top dose of about 77 µM; on the % scale 0 is the no-effect control and ±100 the full control effect
Target sequence (P48426 whole entry, looked up): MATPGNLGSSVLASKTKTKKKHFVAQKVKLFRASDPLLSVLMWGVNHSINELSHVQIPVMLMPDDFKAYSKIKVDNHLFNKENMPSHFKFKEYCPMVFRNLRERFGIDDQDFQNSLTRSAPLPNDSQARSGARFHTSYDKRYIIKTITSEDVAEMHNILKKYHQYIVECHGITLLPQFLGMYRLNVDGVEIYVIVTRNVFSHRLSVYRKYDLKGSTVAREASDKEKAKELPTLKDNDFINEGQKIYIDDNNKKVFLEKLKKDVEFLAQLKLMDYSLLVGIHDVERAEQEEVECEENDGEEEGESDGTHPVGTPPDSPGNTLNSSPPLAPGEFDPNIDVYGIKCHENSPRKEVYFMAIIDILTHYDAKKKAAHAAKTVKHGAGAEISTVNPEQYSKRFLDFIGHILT
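Reactions run in 0.038 M HEPES pH 7.4, 0.28 mM EGTA, 0.1% CHAPS and 5% DMSO, with PI5P4Kalpha, substrate, compound and 5 microM ATP final, one hour at room temperature. Readout is ADP-Glo luminescence.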
Pol iota inh – DNA polymerase iota (human) inhibition; Q9UNA4; Pol iota fluorescent replication assay, 10 min; Potency, µM (top dose mostly 115 µM), without a hit: at the highest dose activity, negative = inhibition, actives largely listed as inhibitors; 390,000 compounds, 1% hits; AID 588590; further: potency means the concentration at half of the fitted maximal effect
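Pol iota at 10 nM preincubated 15 min with compounds at room temperature; reaction started with fluorescent substrate, 50 nM final. Fluorescence read kinetically at 0 and 10 min; buffer-only wells as negative control.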
WRN helicase inh – blocks human WRN helicase | Q14191 | WRN helicase unwinding, fluorescent forked duplex, kinetic | Potency, µM (highest dose often 114 µM), for the others: at the highest dose activity change, negative = inhibition, usual class: inhibitors | 360,000 compounds, 0.46% hits; further: potency means the concentration at half of the fitted maximal effect; on the % scale 0 is the no-effect control and ±100 the full control effect; nearly all actives have a fitted effect of over 55% in size
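Screening of the MLSMR collection measured strand separation of a quenched forked DNA duplex (100 nM) by 20 nM WRN with 2 mM ATP, all final. Compounds were preincubated with enzyme 15 min at room temperature.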
Pol kappa inh – blocks human DNA polymerase kappa activity | AID 588579 | Q9UBT6 | 400,000 compounds, 0.53% hits | purified Pol kappa, fluorescent DNA synthesis assay, 10 min | Potency, µM (highest dose often 107 µM), inactives show top-dose activity, negative = inhibition, hits mostly inhibitors; further: potency means the concentration at half of the fitted maximal effect; on the % scale 0 is the no-effect control and ±100 the full control effect
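Here, compound and 10 nM enzyme are combined for 15 min at room temperature; adding 50 nM substrate (final) starts DNA synthesis, tracked by fluorescence at 0 and 10 min against buffer-only wells.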
Pol beta inh – DNA polymerase beta (human) inhibition; P06746; Pol beta primer extension/strand displacement, fluorescence kinetic; Potency, µM (titrated, usually from 114 µM), for the others: top-dose activity change, negative = inhibition, actives largely listed as inhibitors; 340,000 compounds, 1.3% hits; AID 485314; further: potency means the concentration at half of the fitted maximal effect; on the % scale 0 is the no-effect control and ±100 the full control effect
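Reaction started by 50 nM substrate onto compound-treated Pol beta (10 nM, 15 min preincubation, room temperature); plates read at 0 min and 10 min. Normalized concentration-effect data fitted by four-parameter Hill equation.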
An asterisk follows results filed as active; ? = inconclusive; . = not tested or not shown; ! = not active in a repeat; [ ] = another dose, or the depositor's remark. Unless noted, the call rests on the fitted dose curve; in most records, active means well fitted curve in the direction sought with a large enough effect; inconclusive means small, poorly fitted or top-dose-only effect, or another doubt; inactive means no such curve, though single readings can be large; an effect the other way counts as inactive or inconclusive.

SMILES | POLH inh | PI5P4K alpha inh | Pol iota inh | WRN helicase inh | Pol kappa inh | Pol beta inh
O=C(Nc1cccc(N=Cc2cc(Br)cc(Br)c2O)c1)c1ccco1 | ? | -59* | 89µM* | ? | -19% | -1%
COc1ccc2[nH]c3c(=O)n(Cc4ccc(C(=O)N5CCCCCC5)cc4)c(=S)[nH]c3c2c1 | -5% | 2 | -27% | -7% | -13% | 37%
O=C(CSc1ccc(-c2ccco2)nn1)N1CCCC1 | -17% | -4 | 8% | -6%[57.1 µM] | -12% | 30%
O=C(CN1C(=O)/C(=C2/SC(=S)N(CCS(=O)(=O)O)C2=O)c2ccccc21)Nc1cccc(Br)c1 | ? | -57* | ? | ? | ? | .
N#Cc1c(N(CCO)CCO)nc(N)c2c(N)nc3c(c12)CC(=O)N3Cc1cccs1 | 40µM* | ? | 3.5µM* | -14% | -9% | 2%
Cc1cccc(-n2ncc(C(=O)NCc3ccc4c(c3)OCO4)c2C2CCN(C(=O)OC(C)(C)C)CC2)c1 | 2% | . | -3% | . | -7% | 38%
Cc1ccc(C(=O)N/N=C/c2cccc(OC(=O)/C=C/c3ccco3)c2)cn1 | ? | ? | ? | -5%[57.1 µM] | -36% | 20µM*
CCCOC(=O)c1c(-c2ccccc2)c(-c2ccccc2)nn(C)c1=O | -21% | . | 8% | . | -3% | -8%
CCOC(=O)c1ccc(NC(=O)Nc2ccn(C)n2)cc1 | -4% | . | 89µM* | -12% | -17% | 30%
CN(C)c1ccc(/C=C/c2ccnc3c(N)cccc23)cc1 | . | . | 26% | . | -2% | .
CC(=O)c1ccc(NC(=O)CSc2ccc3nnc(-c4ccccn4)n3n2)cc1 | ? | -17 | -16% | 6% | -13% | 50µM*
CCSc1nc2n(n1)C(c1ccc(C(=O)O)cc1)C(C(=O)Nc1ccccc1C)=C(C)N2 (centres undefined) | -2% | . | -3% | . | -5%[60.1 µM] | -1%
COc1ccc(S(=O)(=O)/N=C2/NC(=O)/C(=C/c3ccco3)S2)cc1 | 18µM* | -15 | ? | ? | -10% | 32µM*
COC(=O)c1cc(=O)c(O)c2c(O)c(O)ccc2c1 | . | . | . | . | 1.1µM* | .
COc1ccc(-c2ccc(=O)n(CC(=O)NCc3ccco3)n2)cc1 | ? | -18 | ? | -33% | -4% | 50µM*
Cc1ccc(C)c(NC(=O)Cn2cc(S(=O)(=O)c3ccc(F)cc3)c(=O)c3cc(F)ccc32)c1 | -22% | . | 41% | . | -11% | 0%
O=C(N/N=C\c1ccc(-c2ccc([N+](=O)[O-])cc2)o1)c1ccc2c(c1)OCO2 | -22% | -12 | 11% | 2% | 10% | 3%
O=c1cc(-c2ccc(F)cc2)[nH][nH]1 | -19% | -1 | 1.8µM* | 4%[11.6 µM] | -1% | 2%
CCC(C(=O)O)n1c(C(F)(F)F)nc2ccccc21 (centres undefined) | -7% | -5 | 11% | 8% | 1% | 4%
COc1ccc(CNC(=O)CCc2c(C)nn(-c3ccc(N4CCOCC4)nn3)c2C)cc1 | -13% | . | 11% | . | -9% | 17%
CCOC(=O)c1[nH]c(C)c(C(=O)/C=C/c2ccc(C(=O)O)cc2)c1C | 22µM* | 2 | -14% | -17% | -14% | 39%
CNc1ccc(Br)cc(C(=O)/C=C/c2cccc(OC)c2OC)c1=O | 2% | 0 | . | 11% | -10% | 20µM*
CCC(=O)NC1CC(=O)N(c2ccc3c(c2)OCCO3)C1 (centres undefined) | 4% | . | 1% | . | -4%[60.1 µM] | -3%
CCCCn1c(=S)[nH]c2c(=O)n(C)c(=O)n(C)c21 | 1% | -73* | . | 2% | . | .
CCc1ccc(C(=O)CSc2n[nH]c(C)n2)cc1 | -1% | -57* | ? | 0% | -5% | -1%
SMILES | POLH inh | PI5P4K alpha inh | Pol iota inh | WRN helicase inh | Pol kappa inh | Pol beta inh
CCCCNC(=O)C(CC)Sc1nnc(-c2cccc(F)c2)c(-c2cccc(F)c2)n1 (centres undefined) | -13% | . | -13% | . | 1%[60.1 µM] | -25%
CC(C)(C)NC(=O)C(c1ccccc1)n1c(=O)c(-c2ccco2)nc2ccccc21 (centres undefined) | . | -54* | . | -11% | . | .
NS(=O)(=O)c1cc(C(=O)N=Nc2c(O)[nH]c3ccccc23)ccc1Cl | ? | -21 | 50µM* | -7%[11.6 µM] | -31% | 22µM*
Cn1c(=O)c2c([nH]c(=S)n2CCCc2ccccc2)n(C)c1=O | -3% | -94* | 2% | 7% | -8% | -18%
O=C(Nc1ccc2oc(-c3ccccc3F)nc2c1)c1ccccc1Cl | -15% | . | 16% | . | -25% | 7%
C[C@@H](NC(=O)/C(C#N)=C/c1ccc(O)c(O)c1)c1ccccc1 | 14µM*! | -2 | ? | -14% | ? | 10%[57.1 µM]
COc1cc(-c2nc(=S)[nH][nH]2)cc(OC)c1OC | -13% | -79* | ? | ? | 3% | 1%
c1coc(-c2nc3cc4ccccc4cc3nc2-c2ccco2)c1 | . | . | 8.9µM* | . | 40µM* | .
COC(=O)c1cccc(-n2sc3ccccc3c2=O)c1 | 0% | -96* | ? | 0% | -5% | .
CN(C)c1ccc(/C=C/c2cc(Cl)nc3ccccc23)cc1 | . | . | 49% | . | 19% | .
C[n+]1ccc(/C=C/c2ccc3ccccc3c2)cc1 | . | . | . | . | -4%[19.4 µM] | .
O=C1CCc2cc(S(=O)(=O)NC3CCCCC3)cc3c2N1CC3 | ? | -7 | 50µM* | -20% | -1% | .
CCOC(=O)C1=C(C)N(CCCC(=O)O)C(=O)NC1C(CC)CC (centres undefined) | -12% | -58* | -21% | 6% | -7% | .
Nc1n[nH]c(=S)n1-c1ccc(Cl)cc1 | 2% | -54* | -1% | 4% | 10% | -24%
CCc1ccc(C2C(C#N)=C(N)SC(N)=C2C#N)s1 | ? | -75* | ? | -11% | ? | -8%
COc1cc2ccccc2cc1C(=O)Nc1ccc2oc(-c3cccc(C)c3)nc2c1 | -28% | . | -26% | . | -10% | 10%
Cc1nc2ccc(C(=O)OC(C)C(=O)c3c(C)[nH]c4ccccc34)cc2nc1C (centres undefined) | . | . | 13% | . | -14% | .
COc1ccc(Cc2nc3ccccc3n2Cc2ccccc2F)cc1 | -14% | . | 9% | . | -7% | 26%
CCCc1cc(=O)oc2c(C)c3c(cc12)CN(CCc1ccc(Cl)cc1)CO3 | -6% | . | ? | . | 2% | -17%
COc1ccc(NC(=O)NC2COc3ccccc3C2)c(OC)c1 (centres undefined) | -7% | . | -10% | . | -13%[60.1 µM] | 0%
CCN(CC)CCOc1ccc(Br)cc1 | -1% | . | 18% | -4% | -10% | 4%

Screening results as filed in PubChem.
